From PubChem BioAssay (Tox21)
Records with an inconclusive call do not appear. Activity calls are given as the source filed them. Unless noted, calls follow the shape of the dose curve; as a rule, active = well fitted curve in the direction sought with a large enough effect in the repeat runs; inconclusive = weak or mixed curves; inactive = no such curve, though single readings can be large; an effect the other way counts as inactive or inconclusive.

Tests used:
[1] = qHTS assay to identify small molecule antagonists of the TGF-beta/Smad signaling pathway - cell viability counter screen (AID 1346824); also: nearly all actives have a fitted effect of over 50% in size
In short: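 SBE-bla HEK 293T cells, incubated overnight, then compound plus 0.25 ng/mL TGF-beta1 (stock added) for 5 hr at 37 C. Viability was read in the same wells by CellTiter-Glo luminescence after 30 min at room temperature.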

[2] = qHTS assay to identify small molecule agonists of the TGF-beta/Smad signaling pathway - cell viability counter screen (AID 1346829); also: top concentration of the series differs between compounds; nearly all actives have a fitted effect of over 45% in size
In short: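 HEK 293T SBE-bla line, 5 hr compound exposure at 37 C, multiplexed CellTiter-Glo viability read by luminescence.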

[3] = qHTS assay to identify small molecule agonists of the TGF-beta/Smad signaling pathway (AID 1346859; active = well fitted activation curve with a large enough effect in the signal ratio in the repeat runs, not every such curve was filed as active; the % refers to the signal ratio; also: series mostly up to about 77 µM)
In short: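 Dual-wavelength fluorescence (460/530 nm emission) quantified beta-lactamase expression under the Smad binding element in HEK 293T cells following 5 hr compound treatment at 37 C.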

[4] = target: Thyrotropin-releasing hormone receptor (Homo sapiens) (UniProt P34981); assay: qHTS assay to identify small molecule antagonists of the thyrotropin-releasing hormone receptor (TRHR) signaling pathway (AID 1346877; active = well fitted inhibition curve with a large enough effect in the repeat runs, not every such curve was filed as active; also: series mostly up to about 51 µM)
Sequence of Thyrotropin-releasing hormone receptor (Homo sapiens) (P34981 whole entry, looked up): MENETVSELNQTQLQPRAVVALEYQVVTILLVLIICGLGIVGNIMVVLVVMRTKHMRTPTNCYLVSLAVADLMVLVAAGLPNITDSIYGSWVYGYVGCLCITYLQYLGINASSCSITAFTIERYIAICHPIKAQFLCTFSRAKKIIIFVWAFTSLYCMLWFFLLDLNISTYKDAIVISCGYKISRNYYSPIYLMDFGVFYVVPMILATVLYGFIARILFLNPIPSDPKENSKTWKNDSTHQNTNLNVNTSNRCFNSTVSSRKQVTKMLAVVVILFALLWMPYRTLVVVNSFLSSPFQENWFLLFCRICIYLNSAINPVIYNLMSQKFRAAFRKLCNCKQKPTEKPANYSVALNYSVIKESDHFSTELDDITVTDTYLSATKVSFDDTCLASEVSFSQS
In short: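 Human TRHR in HEK293 cells; inhibition of the intracellular calcium rise triggered by 1 nM TRH was followed by fluorescence over 3 min. Compounds were run at 15 concentrations, three replicates each.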

[5] = target: Thyrotropin-releasing hormone receptor (Homo sapiens) (UniProt P34981); assay: qHTS assay to identify small molecule agonists of the thyrotropin-releasing hormone receptor (TRHR) signaling pathway (AID 1346891; calls by dose curve;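 also: HEK293 cells expressing TRHR with calcium dye readout; series mostly up to about 58 µM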)
In short: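 Kinetic fluorescence (3 min, 1 s intervals) reported intracellular calcium after compound transfer onto TRHR-Hek293 cells pre-loaded with dye for 2 h at 37 °C.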

[6] = Human pregnane X receptor (PXR) small molecule agonists, qHTS cell viability counter screen (AID 1346977); also: nearly all actives have a fitted effect of over 50% in size
In short: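 HepG2 cells stably carrying the PXR-Luc reporter are cultured with 5% charcoal-stripped FBS and treated with compounds for 24hr. CellTiter-Fluor is added at 23hr and fluorescence is read after 1hr.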

[7] = Caspase-3/7 induction in HepG2 cells by small molecules, qHTS assay (AID 1346978); also: nearly all actives have a fitted effect of over 15% in size
In short: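 Wild-type HepG2 cells, 2,000/well, settled 5 hr at 37 C and 5% CO2, then compound-treated for 17 hr; caspase-3/7 activity read by luminescent Caspase-Glo 3/7 after 30 min at room temperature.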

[8] = Caspase-3/7 induction in CHO-K1 cells by small molecules, qHTS cell viability counter screen (AID 1346979); also: nearly all actives have a fitted effect of over 35% in size
In short: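 Seeding: 1,500 CHO-K1 cells/well. Rest: 5hr, 37C. Treatment: compounds in DMSO, 16hr. Read: CellTiter-Fluor, 1hr, fluorescence.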

[9] = Caspase-3/7 induction in CHO-K1 cells by small molecules, qHTS assay (AID 1346980); also: nearly all actives have a fitted effect of over 15% in size
In short: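 Wild-type CHO-K1 cells exposed to compounds for 17hr at 37 C, 5% CO2. Caspase-3/7 activity then measured by Caspase-Glo 3/7 luminescence after 30min at room temperature.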

[10] = Caspase-3/7 induction in HepG2 cells by small molecules, qHTS cell viability counter screen (AID 1346981); also: series mostly up to about 92 µM; nearly all actives have a fitted effect of over 30% in size
In short: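 The parent HepG2 line is plated at 2,000 cells per well and rested 5 hr before compound pinning from DMSO stocks. Following a 16-hr treatment at 37 C, a fluorogenic live-cell substrate (CellTiter-Fluor) reports viability after 1 hr.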

[11] = target: Nuclear receptor subfamily 1 group I member 2 (Homo sapiens) (UniProt O75469); assay: Human pregnane X receptor (PXR) small molecule agonists, qHTS assay (AID 1346982); also: nearly all actives have a fitted effect of over 35% in size
Sequence of Nuclear receptor subfamily 1 group I member 2 (Homo sapiens) (O75469 whole entry, looked up): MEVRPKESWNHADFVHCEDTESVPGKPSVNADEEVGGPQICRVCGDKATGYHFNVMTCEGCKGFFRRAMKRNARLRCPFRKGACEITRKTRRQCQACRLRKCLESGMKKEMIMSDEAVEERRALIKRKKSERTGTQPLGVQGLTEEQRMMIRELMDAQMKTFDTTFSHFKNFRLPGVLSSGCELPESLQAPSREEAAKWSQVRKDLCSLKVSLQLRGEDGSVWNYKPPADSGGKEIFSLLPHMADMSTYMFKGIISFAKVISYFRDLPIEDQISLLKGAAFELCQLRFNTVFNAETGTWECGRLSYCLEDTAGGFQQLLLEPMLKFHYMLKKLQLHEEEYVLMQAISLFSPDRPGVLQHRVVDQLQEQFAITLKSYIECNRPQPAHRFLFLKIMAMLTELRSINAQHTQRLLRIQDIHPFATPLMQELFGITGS
In short: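 After plating in 5% charcoal-stripped FBS and a 5 hr rest, PXR-Luc HepG2 cells received compounds in DMSO. Following 24 hr at 37 C, ONE-Glo was added and light output read.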

[12] = target: Cytochrome P450 2C9 (Homo sapiens) (UniProt P11712); assay: Cytochrome P450 Family 2 Subfamily C Member 9 (CYP2C9) small molecule antagonists: luciferase reporter qHTS assay (AID 1671198); also: nearly all actives have a fitted effect of over 50% in size; also: potency is read from the fitted curve at half-maximal effect
Sequence of Cytochrome P450 2C9 (Homo sapiens) (P11712 whole entry, looked up): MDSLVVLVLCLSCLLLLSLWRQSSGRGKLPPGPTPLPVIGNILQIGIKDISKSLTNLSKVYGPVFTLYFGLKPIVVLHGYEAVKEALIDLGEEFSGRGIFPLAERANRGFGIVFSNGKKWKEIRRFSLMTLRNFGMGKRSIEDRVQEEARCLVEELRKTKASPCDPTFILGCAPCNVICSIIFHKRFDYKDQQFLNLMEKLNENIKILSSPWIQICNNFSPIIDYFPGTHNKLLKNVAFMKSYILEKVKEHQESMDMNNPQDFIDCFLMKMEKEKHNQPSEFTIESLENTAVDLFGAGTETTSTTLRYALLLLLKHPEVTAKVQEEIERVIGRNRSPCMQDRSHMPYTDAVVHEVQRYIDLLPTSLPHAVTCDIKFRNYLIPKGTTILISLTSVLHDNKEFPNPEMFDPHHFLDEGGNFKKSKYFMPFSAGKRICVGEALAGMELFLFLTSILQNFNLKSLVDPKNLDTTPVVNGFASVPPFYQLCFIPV
In short: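 P450-Glo proluciferin substrate with CYP2C9 enzyme; 10 min RT preincubation, then NADPH regeneration 1 h at 37C; luciferin detection reagent 20 min RT, luminescence in relative luminescence units.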

[13] = target: Voltage-gated inwardly rectifying potassium channel KCNH2 (Homo sapiens) (UniProt Q12809); assay: Human Ether-a-go-go-Related Gene (hERG) channel small molecule antagonists: fluorescence cell-based qHTS assay (AID 1671200);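 also: hERG-expressing U2OS cells given a thallium stimulus after FluxOR II dye loading; series mostly up to about 77 µM; nearly all actives have a fitted effect of over 50% in size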
Sequence of Voltage-gated inwardly rectifying potassium channel KCNH2 (Homo sapiens) (Q12809 whole entry, looked up): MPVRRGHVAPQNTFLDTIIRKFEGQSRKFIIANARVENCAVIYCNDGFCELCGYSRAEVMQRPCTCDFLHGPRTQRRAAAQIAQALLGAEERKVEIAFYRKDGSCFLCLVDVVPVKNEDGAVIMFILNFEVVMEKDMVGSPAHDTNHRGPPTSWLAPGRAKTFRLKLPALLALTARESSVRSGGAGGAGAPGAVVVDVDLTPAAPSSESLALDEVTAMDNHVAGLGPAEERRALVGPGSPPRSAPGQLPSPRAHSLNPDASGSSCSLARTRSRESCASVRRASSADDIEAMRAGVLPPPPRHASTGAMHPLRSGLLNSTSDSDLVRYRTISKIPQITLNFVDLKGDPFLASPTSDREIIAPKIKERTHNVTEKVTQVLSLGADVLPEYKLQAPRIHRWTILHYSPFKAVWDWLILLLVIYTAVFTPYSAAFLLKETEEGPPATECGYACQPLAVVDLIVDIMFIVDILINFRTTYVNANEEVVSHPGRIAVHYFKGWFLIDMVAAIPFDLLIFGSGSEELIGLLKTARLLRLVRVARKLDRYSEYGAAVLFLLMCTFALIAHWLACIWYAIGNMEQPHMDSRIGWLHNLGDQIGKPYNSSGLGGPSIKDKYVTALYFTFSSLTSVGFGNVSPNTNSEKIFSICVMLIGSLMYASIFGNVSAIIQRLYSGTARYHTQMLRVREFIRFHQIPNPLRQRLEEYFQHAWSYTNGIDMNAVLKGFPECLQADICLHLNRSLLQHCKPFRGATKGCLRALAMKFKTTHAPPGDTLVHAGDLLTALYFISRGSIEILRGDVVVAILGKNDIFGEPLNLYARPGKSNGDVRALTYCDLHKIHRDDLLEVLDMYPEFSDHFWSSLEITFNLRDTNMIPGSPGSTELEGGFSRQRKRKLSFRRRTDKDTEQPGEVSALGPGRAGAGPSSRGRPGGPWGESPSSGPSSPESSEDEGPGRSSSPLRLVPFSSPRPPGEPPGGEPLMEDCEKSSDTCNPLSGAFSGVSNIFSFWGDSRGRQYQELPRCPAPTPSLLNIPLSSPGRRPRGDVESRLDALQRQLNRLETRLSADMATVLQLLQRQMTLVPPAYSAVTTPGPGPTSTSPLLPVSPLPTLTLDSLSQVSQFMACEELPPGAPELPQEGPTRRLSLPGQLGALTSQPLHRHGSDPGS
In short: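 First, 1000 cells per well are seeded and cultured overnight at 37 C. Next, FluxOR II dye is loaded for 1 h at room temperature, protected from light. After 10 more minutes, stimulus is added and fluorescence is read.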

[14] = target: Cytochrome P450 3A4 (Homo sapiens) (UniProt P08684); assay: Cytochrome P450 Family 3 Subfamily A Member 4 (CYP3A4) small molecule antagonists: luciferase reporter qHTS assay (AID 1671201)
Sequence of Cytochrome P450 3A4 (Homo sapiens) (P08684 whole entry, looked up): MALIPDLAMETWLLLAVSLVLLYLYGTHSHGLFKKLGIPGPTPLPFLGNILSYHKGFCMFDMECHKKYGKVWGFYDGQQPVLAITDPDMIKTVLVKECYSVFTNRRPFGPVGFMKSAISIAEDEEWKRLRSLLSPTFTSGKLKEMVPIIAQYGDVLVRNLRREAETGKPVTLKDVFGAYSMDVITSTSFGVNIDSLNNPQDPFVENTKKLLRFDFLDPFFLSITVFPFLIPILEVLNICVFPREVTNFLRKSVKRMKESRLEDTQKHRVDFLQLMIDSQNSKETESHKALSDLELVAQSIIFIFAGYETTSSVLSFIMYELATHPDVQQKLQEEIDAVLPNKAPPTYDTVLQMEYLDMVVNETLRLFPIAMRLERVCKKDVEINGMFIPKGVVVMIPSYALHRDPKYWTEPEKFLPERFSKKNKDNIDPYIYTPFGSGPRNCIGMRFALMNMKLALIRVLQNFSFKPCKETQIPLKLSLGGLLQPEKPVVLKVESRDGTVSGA
In short: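 Enzyme and proluciferin substrate are mixed with test chemicals for 10 min, then NADPH regeneration system drives turnover for 1 h at room temperature. A detection reagent halts the reaction; luminescence after 20 min gives relative activity.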

[15] = target: Cytochrome P450 2D6 (Homo sapiens) (UniProt P10635); assay: Cytochrome P450 Family 2 Subfamily D Member 6 (CYP2D6) small molecule antagonists: luciferase reporter qHTS assay (AID 1671196)
Sequence of Cytochrome P450 2D6 (Homo sapiens) (P10635 whole entry, looked up): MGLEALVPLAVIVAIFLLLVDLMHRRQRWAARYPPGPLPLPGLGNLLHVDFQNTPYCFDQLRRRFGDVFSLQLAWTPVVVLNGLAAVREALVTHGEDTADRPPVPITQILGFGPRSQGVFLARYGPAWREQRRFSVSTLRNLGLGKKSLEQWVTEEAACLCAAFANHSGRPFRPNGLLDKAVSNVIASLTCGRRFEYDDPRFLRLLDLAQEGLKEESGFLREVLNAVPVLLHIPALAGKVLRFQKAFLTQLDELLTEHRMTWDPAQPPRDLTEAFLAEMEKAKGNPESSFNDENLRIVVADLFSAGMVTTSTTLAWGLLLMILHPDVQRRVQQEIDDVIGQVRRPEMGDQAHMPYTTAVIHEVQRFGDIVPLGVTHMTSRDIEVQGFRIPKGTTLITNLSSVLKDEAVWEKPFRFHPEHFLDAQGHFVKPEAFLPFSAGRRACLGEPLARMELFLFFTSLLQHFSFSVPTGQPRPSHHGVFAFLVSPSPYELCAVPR
In short: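 Quantitative HTS of Tox21 chemicals against CYP2D6 using a luminescent proluciferin substrate. After NADPH addition, 1 h room-temperature reaction; luminescence recorded 20 min post detection reagent.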

[16] = target: Nuclear receptor subfamily 1 group I member 2 (Rattus norvegicus) (UniProt Q9R1A7); assay: Rat pregnane X receptor (rPXR) activation by small molecules, qHTS assay (AID 1346983); details: rPXR luciferase reporter cells, One-Glo luminescence, 24 h; max activation: active compounds read high; also: nearly all actives have a fitted effect of over 20% in size
Sequence of Nuclear receptor subfamily 1 group I member 2 (Rattus norvegicus) (Q9R1A7 whole entry, looked up): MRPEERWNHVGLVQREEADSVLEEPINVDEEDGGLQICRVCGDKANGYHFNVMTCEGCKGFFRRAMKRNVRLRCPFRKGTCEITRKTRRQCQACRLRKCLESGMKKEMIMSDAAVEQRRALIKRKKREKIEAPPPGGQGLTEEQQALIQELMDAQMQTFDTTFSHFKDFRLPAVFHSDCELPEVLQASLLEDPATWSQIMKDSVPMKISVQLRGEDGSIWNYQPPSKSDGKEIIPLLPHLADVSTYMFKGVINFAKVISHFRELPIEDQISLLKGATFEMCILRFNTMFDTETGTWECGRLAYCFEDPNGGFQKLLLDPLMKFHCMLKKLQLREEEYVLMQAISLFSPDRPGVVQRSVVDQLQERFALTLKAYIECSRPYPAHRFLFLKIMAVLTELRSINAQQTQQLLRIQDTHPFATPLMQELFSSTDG
In short: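 Cell-based rPXR activation assay: rPXR cells, 2,000 per well, rested 5hr at 37 C, then exposed to compounds in DMSO for 24 hr at 37 C. Luciferase activity read by One-Glo luminescence after 30 min at room temperature.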

[17] = target: Nuclear receptor subfamily 1 group I member 2 (Homo sapiens) (UniProt O75469); assay: CYP3A4 induction through human pregnane X receptor (PXR) by small molecules, qHTS assay (AID 1346984); also: nearly all actives have a fitted effect of over 40% in size
In short: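 Human PXR activation is tracked via CYP3A4 promoter-luciferase in DPX-2 (HepG2) cells. Compounds treat cells for 24hr at 37C, and luminescence is read after One-Glo.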

[18] = target: Nuclear receptor subfamily 1 group I member 2 (Homo sapiens) (UniProt O75469); assay: Human pregnane X receptor (PXR) activation by small molecules, qHTS assay (AID 1346985); also: nearly all actives have a fitted effect of over 40% in size
In short: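 DPX-2 cells (HepG2 co-transfected with a PXR response element and a CYP3A4-promoter luciferase construct) were seeded at 2,000 per well, rested 5 hr at 37C, then exposed to DMSO-dissolved compounds for 24 hr. Activation was read as luciferase luminescence.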

[19] = target: Cytochrome P450 1A2 (Homo sapiens) (UniProt P05177); assay: Cytochrome P450 Family 1 Subfamily A Member 2 (CYP1A2) small molecule antagonists: luciferase reporter qHTS assay (AID 1671199)
Sequence of Cytochrome P450 1A2 (Homo sapiens) (P05177 whole entry, looked up): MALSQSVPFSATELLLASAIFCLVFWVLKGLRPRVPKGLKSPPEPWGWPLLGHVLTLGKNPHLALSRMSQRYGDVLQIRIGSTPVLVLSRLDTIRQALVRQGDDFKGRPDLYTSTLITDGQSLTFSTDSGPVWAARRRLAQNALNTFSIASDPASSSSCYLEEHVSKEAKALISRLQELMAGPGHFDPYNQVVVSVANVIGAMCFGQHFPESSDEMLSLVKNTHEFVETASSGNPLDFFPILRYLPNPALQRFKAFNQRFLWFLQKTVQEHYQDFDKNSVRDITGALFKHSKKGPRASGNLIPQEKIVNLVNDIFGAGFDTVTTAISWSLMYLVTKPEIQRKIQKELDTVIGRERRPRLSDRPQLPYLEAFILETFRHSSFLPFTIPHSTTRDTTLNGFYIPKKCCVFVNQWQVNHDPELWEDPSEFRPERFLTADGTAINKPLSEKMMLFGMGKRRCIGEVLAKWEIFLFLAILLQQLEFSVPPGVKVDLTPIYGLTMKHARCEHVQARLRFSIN
In short: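 Quantitative high-throughput format using the P450-Glo CYP1A2 system. Reaction initiated by NADPH regeneration solution, 1 h at room temperature, then stopped with detection reagent; luminescence measured 20 min later.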

[20] = target: Cytochrome P450 2C19 (Homo sapiens) (UniProt P33261); assay: Cytochrome P450 Family 2 Subfamily C Member 19 (CYP2C19) small molecule antagonists: luciferase reporter qHTS assay (AID 1671197); also: series mostly up to about 120 µM; nearly all actives have a fitted effect of over 65% in size
Sequence of Cytochrome P450 2C19 (Homo sapiens) (P33261 whole entry, looked up): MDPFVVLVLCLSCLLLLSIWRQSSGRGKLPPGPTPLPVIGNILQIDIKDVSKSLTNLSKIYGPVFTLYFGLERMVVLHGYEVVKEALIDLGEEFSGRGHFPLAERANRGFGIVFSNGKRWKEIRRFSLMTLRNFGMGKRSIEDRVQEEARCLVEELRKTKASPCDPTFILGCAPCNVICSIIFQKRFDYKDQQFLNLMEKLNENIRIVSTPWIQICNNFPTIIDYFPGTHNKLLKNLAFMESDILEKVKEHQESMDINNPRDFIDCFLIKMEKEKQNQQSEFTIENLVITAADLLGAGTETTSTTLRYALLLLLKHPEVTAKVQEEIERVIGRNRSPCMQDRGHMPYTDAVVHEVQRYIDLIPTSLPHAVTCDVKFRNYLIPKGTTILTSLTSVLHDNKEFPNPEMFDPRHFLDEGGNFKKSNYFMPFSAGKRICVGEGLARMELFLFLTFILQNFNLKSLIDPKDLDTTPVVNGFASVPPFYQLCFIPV
In short: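 First, compounds are pinned into enzyme-substrate mix and held 10 min at room temperature. Second, NADPH regeneration solution is added and plates incubate 1 h at 37C. Third, detection reagent is added and luminescence read after 20 min.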
% is scaled to controls: 0 for no effect and ±100 for the full control effect.

CCCCCCCCCCCCCC(=O)OC
inactive: outcome [1] | outcome [2] | outcome [3] | outcome [4] | outcome [5] | Potency [6] | outcome [7] | Potency [8] | outcome [9] | Potency [10] | Potency [11] | Potency [12] | Potency [13] | Potency [14]

O=C(O)c1ccccc1C(=O)Nc1ccc(S(=O)(=O)Nc2nccs2)cc1
inactive: outcome [1] | outcome [2] | outcome [3] | outcome [4] | outcome [5] | Potency [6] | outcome [7] | Potency [8] | outcome [9] | Potency [11] | Potency [15] | Potency [13] | Potency [14]

O=C(O)/C=C/c1ccccc1
inactive: outcome [1] | outcome [2] | outcome [3] | outcome [4] | outcome [5] | Potency [6] | outcome [7] | Potency [8] | outcome [9] | Potency [10] | Potency [11] | max activation [16] -6.4% | outcome [17] | Potency [18] | Potency [12] | Potency [19] | Potency [13] | Potency [14]

CCCCC(=O)N(C)C
inactive: outcome [1] | outcome [2] | outcome [3] | outcome [4] | outcome [5] | Potency [6] | outcome [7] | Potency [8] | outcome [9] | Potency [10] | Potency [11] | Potency [20] | Potency [19] | Potency [13] | Potency [14]

CCCCCCCCCCCCC
inactive: outcome [1] | outcome [2] | outcome [3] | outcome [4] | outcome [5] | Potency [6] | outcome [7] | Potency [8] | outcome [9] | Potency [10] | Potency [11] | Potency [20] | Potency [12] | Potency [19] | Potency [13] | Potency [14]

Nc1ccc(S(=O)(=O)NC(=O)c2ccccc2)cc1
inactive: outcome [1] | outcome [2] | outcome [3] | outcome [4] | outcome [5] | Potency [6] | outcome [7] | Potency [8] | outcome [9] | Potency [10] | Potency [11] | max activation [16] -3.91% | outcome [17] | Potency [18] | Potency [20] | Potency [19] | Potency [13] | Potency [14]

NC(=O)NNC(N)=O
inactive: outcome [1] | outcome [2] | outcome [3] | outcome [4] | outcome [5] | Potency [6] | outcome [7] | Potency [8] | outcome [9] | Potency [10] | Potency [11] | Potency [15] | Potency [20] | Potency [13] | Potency [14]
active: Potency [12] 79.6 µM
